HCMV antiviral – blocks human cytomegalovirus replication; hit rate 4.5% among 410,000; HFF cells, HCMV-luciferase reporter, 72 h; stronger effect = lower value; AID 1259415; activity change, negative = inhibition, % at 57.5 µM; in the data active means activity change below about -60%; inconclusive means no clear call, values can overlap the other calls; inactive means above about -39%
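Two-dose cell screen: HFF monolayers treated with compounds and infected with luciferase-expressing HCMV at 1 PFU/cell, 72 h at 37C, then lysed for luciferase measurement.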
VACV mCherry inh – vaccinia inhibition (mCherry reporter); Vaccinia virus mCherry reporter infection, fluorescence; Potency, µM (doses to about 36.5 µM), for the others: at the highest dose activity change, negative = inhibition, actives largely listed as inhibitors; hit rate 0.63% among 310,000; AID 720579; calls by dose curve; tested in A549 cells; further: potency means the concentration at half of the fitted maximal effect; nearly all actives have a fitted effect of over 35% in size
VACV Venus inh – vaccinia inhibition (Venus reporter). Vaccinia virus Venus reporter expression, fluorescence. Potency, µM (doses to about 36.5 µM), without a hit: top-dose activity change, negative = inhibition, actives largely listed as inhibitors. hit rate 0.46% among 330,000; calls by dose curve; tested in A549 cells; further: potency means the concentration at half of the fitted maximal effect; nearly all actives have a fitted effect of over 30% in size
FMDV inh – antivirals against foot and mouth disease virus; Potency, µM (highest dose often 57.9 µM), for the others: at the highest dose activity change, negative = inhibition, actives largely listed as inhibitors; hit rate 1.2% among 410,000; FMDV antiviral cell-based qHTS; calls by dose curve; tested in HEK293T cells; further: read-out not given here; potency means the concentration at half of the fitted maximal effect; nearly all actives have a fitted effect of over 45% in size
HCV inhibitor – HCV inhibition. hit rate 3.4% among 340,000. Potency, µM (titrated, usually from 41.8 µM), without a hit: at the top dose activity change, negative = inhibition, hits mostly inhibitors. Huh7.5.1 HCVcc-Cre infection, luciferase reporter, 44 h; active means well fitted inhibition curve with a large enough effect; inconclusive means small, poorly fitted or top-dose-only effect, or another doubt; inactive means no such curve, though single readings can be large or run the other way; further: potency means the concentration at half of the fitted maximal effect
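1,000 cells/well; 4 h culture; + compound; + HCVcc-Cre (~0.5 moi); 44 h; luciferase substrate, RT 15 min; read 15 sec.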
* hit, by the source's call; i = inactive; ? = inconclusive; . = no result given. In the library only some 7.3% were active in any assay of this set; here they are far more common. On the % scale 0 is the no-effect control and ±100 the full control effect.

SMILES	HCMV antiviral	VACV mCherry inh	VACV Venus inh	FMDV inh	HCV inhibitor
O=C(NCc1ccc(Cl)cc1)N1CCN(S(=O)(=O)c2ccccc2)CC1	-66.6*	-7.1%	10.1%	-5.9%	-3.0%
Cc1ccc(N2CCN(C(=O)c3cnn(-c4ccc(F)cc4F)c3C3CCN(C(=O)OC(C)(C)C)CC3)CC2)c(C)c1	?	-22.7%	-23.3%	-21.7%	.
Fc1ccccc1CNc1ncnc2sccc12	-14.5	-14.1%	8.1%	?	2.24µM*
COc1ccccc1-c1cnc(C(O)c2cc(C)ccc2C)[nH]1 (stereo not drawn)	-3.6	-8.7%	7.5%	-7.3%	.
Cc1ccccc1C(=O)Nc1sc2c(c1C(=O)N1CCC(C)CC1)CCC(C)C2 (stereo not drawn)	-1.2	-13.4%	1.7%	43.2%	.
COC(CNC(=O)c1cnn2c(C)c(Cc3ccccc3)c(C)nc12)OC	-27.5	-20.4%	-14.8%	-16.4%	?
CCC[C@@H](CN[C@@H](CNC)[C@H](C)CC)NCC1CCC(C(C)(C)C)CC1 (stereo partly drawn)	-99.0*	?	12.6µM*	-28.8%	7.94µM*
COc1ccccc1Nc1nc(-c2sc(N)nc2C)cs1	-26.1	.	.	46.3%	-15.5%
CC(NC(=O)c1cc(F)ccc1F)c1nnc2n1CCN(Cc1ccco1)CC2 (stereo not drawn)	.	-1.6%	-0.3%	-2.0%	.
COc1ccccc1C1Nc2ccccc2-n2c(-c3ccccc3)c3c(=O)n(C)c(=O)n(C)c3c21 (stereo not drawn)	-96.4*	-7.2%	-15.7%	?	.
Cc1ccc(OCC(=O)N2CCN(c3nnc(-c4ccccc4)c4ccccc34)CC2)cc1	-83.3*	.	.	?	?
Cc1ccc(NC(=O)COc2ccccc2)cc1S(=O)(=O)N1CCCCC1	-15.1	-2.4%	-13.8%	-21.9%	.
CCC(=O)c1ccc(OCC(O)Cn2c(C)nc3ccccc32)cc1 (stereo not drawn)	-61.7*	?	-29.8%	?	?
CNc1ncn(-c2c(C)cccc2C)c(=O)n1	-98.7*	.	.	.	.
Nc1ncnc2c1ncn2[C@@H]1O[C@H](C(=O)N[C@H]2c3ccccc3C[C@H]2OC=O)[C@@H](O)[C@H]1O	-15.5	9.9%	2.8%	-24.0%	.
CS(=O)(=O)Nc1ccc(C(=O)Nc2ccc(S(=O)(=O)N3CCCCC3)cc2)cc1	-76.5*	-19.2%	-18.7%	0.0%	-23.9%
CN(C)CCCN(C(=O)c1ccc(S(=O)(=O)N2CCCC2)cc1)c1nc2ccc(Br)cc2s1	-22.6	-13.0%	-27.0%	-24.8%	?
O=[N+]([O-])c1ccc(Cl)c(CN2CCN(c3ncc(Cc4ccccc4)cn3)CC2)c1	-27.7	?	?	?	.
CC1=C(C(=O)Nc2cccnc2)C(c2cccc(Br)c2)n2nc(SCc3ccccc3)nc2N1 (stereo not drawn)	-1.0	3.5%	1.8%	-7.9%	.
CCOc1ccccc1NC(=O)c1sc2nc(C)cc(C)c2c1N	-2.6	?	?	-11.0%	.
O=C1NC(=O)C(=Cc2cc3c(cc2[N+](=O)[O-])OCO3)C(=O)N1	-63.4*	-2.6%	-1.4%	-4.0%	0.7%
O=C1/C(=C/c2cccs2)SC(=S)N1CCCC(=O)N(CCO)c1ccccc1	-97.6*	-14.5%	-17.0%	-20.0%	8.8%
CC(=O)Oc1ccc(Cn2c(C)c(C(=O)NCc3cccc(C(F)(F)F)c3)sc2=O)cc1	-2.9	-4.2%	-16.0%	?	.
Brc1cccc(OCCSc2ncccn2)c1	-38.7	-5.8%	-0.6%	6.6%	-10.6%
CCCCc1nn2c(=O)cc(COC(=O)c3ccc(NC(=O)c4cccc(OC)c4)cc3)nc2s1	9.9	-13.6%	-7.2%	0.8%	.
SMILES	HCMV antiviral	VACV mCherry inh	VACV Venus inh	FMDV inh	HCV inhibitor
S=C(NCCc1ccccc1)N1CCC2CC1c1cc(-c3ccc4c(c3)OCO4)ccc12 (stereo not drawn)	-74.5*	0.0%	-20.1%	-8.6%	.
COc1ccc(C2/C(=C(/O)c3cnn(-c4ccccc4)c3C)C(=O)C(=O)N2CCN(C)C)cc1OC (stereo not drawn)	1.5	i	5.3%	-13.4%	-19.2%
Clc1ccc(-c2noc(CSc3nnc(-c4ccncc4)n3-c3ccccc3)n2)cc1	-101.3*	.	.	25.1µM*	3.98µM*
Cc1c(Cc2ccc3c(c2)OCO3)sc(NC(=O)C(C)(C)C)c1C#N	-33.0	-15.9%	-21.5%	0.0%	11.2µM*
Fc1ccc(Nc2nc(-c3cccc(Cl)c3)c3c(n2)-c2ccccc2OC3)cc1	-14.3	-11.8%	-5.4%	-20.9%	.
COc1ccc(Br)cc1/C=N/NC(=O)c1ccc(COc2ccc3c(c2)CCC3)o1	73.1	-24.9%	-16.0%	23.5%	?
Cc1c(NCc2ccccc2O)c(=O)n(-c2ccccc2)n1C	3.0	i	-1.7%	-5.6%	10.0%
